Data: PubChem BioAssay (NCI)
Where “and” joins values, the source holds several entries; their conditions need not be identical. Equal entries are not always repeated. This is part of a sample that, as a whole, favours compounds with a hit. Of some 79,000 tested, about 15% had one in any assay. Calls of active or inactive are those of the source. No stated cut-off is given here; in the data, active means growth inhibition above about 70%; inactive means the rest.

Assay: NCI Yeast Anticancer Drug Screen. Data for the mlh1 rad18 strain (AID 175)
Conditions: S. cerevisiae mlh1 rad18 strain growth inhibition, stronger effect = higher value; at 50.0 µM unless noted
Procedure: Growth inhibition of yeast strains with defined genetic alterations is measured as a screen for potential anti-cancer activity. Selected strains with alterations in DNA damage repair or cell cycle control were exposed to compounds and growth inhibition was measured relative to vehicle treated controls. The strain used in this assay is mlh1 rad18

| SMILES | growth inhibition |
| --- | --- |
| O=C(CNc1nncs1)NO | -1.7% (inactive) |
| [O-][N+](CCO)(CCO)c1ncnc2nc[nH]c12 | 18.4% (inactive) |
| CN=Nc1c(O)[nH]c2ccc(C)cc12 | 2.05% (inactive) |
| O=C(Nc1ccc(Br)cc1)C(Br)C(Br)c1ccccc1 (stereo not given) | 97.9% (active) |
| O=C(O)CCCn1nnc2c(=O)[nH][nH]c(=O)c21 | 11.6% (inactive) |
| Cc1ccc(S(=O)(=O)CCN2CCN(C)CC2)cc1 | 1.05% (inactive) |
| O/N=C/c1ccc(O)cc1 | -28.9% (inactive) |
| C/C(=N/N)c1ccc2[nH]c3c(C)cc([N+](=O)[O-])c(C)c3c2c1 | 6.35% (inactive) |
| CCCCCCCCC(=O)NCO | -24.1% (inactive) |
| CCOC(=O)C(C)NC(=O)NC12CC3CC(CC(F)(C3)C1)C2 (stereo not given) | -0.2% (inactive) |
| Cc1cc(C)c(-c2noc(-c3ccc(Cl)cc3)c2C2=NCCN2)c(C)c1 | 8.45% (inactive) |
| O=C1CC(c2ccccc2)N1c1ccccc1 (stereo not given) | -22.8% (inactive) |
| CCOc1ccccc1NC(=O)/C(=N\NC(C)(C)C)C1C(=O)Nc2ccccc2S1=O (stereo not given) | 10.1% (inactive) |
| O=C(CC(=O)Nc1ccccc1Cl)NNC(c1cc(N=Nc2ccc(Br)cc2)ccc1O)P(O)O (stereo not given) | -2.35% (inactive) |
| c1ccc(CN(Cn2cccn2)Cn2cccn2)nc1 | 34.8% (inactive) |
| CCCc1ccc(C)c(Br)c1 | 3.3% (inactive) |
| Oc1ccc(O)c(CNc2ccc(C(O)C(F)(F)F)cc2)c1 (stereo not given) | 15.9% (inactive) |
| CC1CCCCN1P(c1ccccc1)N1CCCCC1C (stereo not given) | 22.7% (inactive) |
| CC(=O)Sc1ccc2c(c1)-c1ccccc1C2=O | 16.9% (inactive) |
| CN1C(=O)/C(=C2\SC(=O)N(CN3CCOCC3)C2=O)c2ccccc21 | 2.35% (inactive) |

| SMILES | growth inhibition |
| --- | --- |
| Cc1ccc([N+](=O)[O-])cc1N1C(=O)c2ccccc2C1=O | 13.2% (inactive) |
| O=C(O)C1C2OC3C(OC(=O)C31)C2Br (stereo not given) | -4.65% (inactive) and 25.3% (inactive) |
| O=C1CSC(c2ccc([N+](=O)[O-])cc2)N1c1ccc(-n2c(-c3ccccc3)nc3ccccc3c2=O)cc1 (stereo not given) | 13.2% (inactive) |
| c1ccc2c(c1)C(=NCCCN1CCCCCCC1)c1cccn1-2 | 25.4% (inactive) |
| CC12Nc3ccccc3N1C(=O)c1ccccc12 (stereo not given) | -0.5% (inactive) |
| CCO/C(C)=N\OC(=O)C(F)(F)F | -8.4% (inactive) |
| C/C(=N\NC(N)=O)c1ccc(Br)c2ccccc12 | -1.2% (inactive) |
| Cn1c2c(c3ccccc31)CCN(CCCCN1CCN(c3ccccc3)CC1)C2=O | -7.35% (inactive) |
| COc1cc(OC)c(I)cc1Cl | -12.3% (inactive) |
| CC(=O)CC/C=C(\C)CC(C)C | 10.1% (inactive) |
| Nc1nc(N)c(N=O)c(Nc2ccccc2)n1 | 43.4% (inactive) |
| O=C(CCl)Nc1cc2ccccc2oc1=O | -1.85% (inactive) |
| CC(=O)OC(C)COc1ccccc1 (stereo not given) | 15.6% (inactive) and 15% (inactive) |
| O=C(O)COc1ccc(NC(=O)COc2ccc(Cl)c(Cl)c2)cc1 | 15.1% (inactive) |
| c1ccc2c(c1)OC1OC2Oc2ccccc21 | -28.9% (inactive) and 11.8% (inactive) |
| CN(C)Cc1ccccc1CC1(O)CCCC1 | -12.5% (inactive) |
| COc1cc(OCc2ccc3oc(=O)c(-c4ccccc4)nc3c2)cc(OC)c1OC | 9.25% (inactive) |
| CCCCC(O)CCC (stereo not given) | -33.5% (inactive) |
| CN1CC(c2ccccc2)C(O)(C2(c3ccccc3)CN(C)CC(c3ccccc3)C2=O)C(c2ccccc2)C1 (stereo not given) | -7.65% (inactive) |
| CCCC(=O)n1ccc2ccccc21 | 1.6% (inactive) |
